Measurements: PubChem BioAssay AID1851 (National Center for Advancing Translational Sciences (NCATS), 2009)
The whole screen tested about 16,000 compounds, of which about 4,000 (25%) were called active. Another 26% or so got no clear call; they are omitted. A selection follows. Unmarked numbers belong to inactive results. The call rests on the fitted dose curve; in most records, active means well fitted curve in the direction sought with a large enough effect; inconclusive means small, poorly fitted or top-dose-only effect, or effect the other way; inactive means no such curve, though single readings can be large or run the other way.

target: Cytochrome P450 2C9 (Homo sapiens) (UniProt P11712); assay: Cytochrome panel assay with activity outcomes; details: recombinant CYP, pro-luciferin dealkylation, luminescence, p450-cyp2c9; series mostly up to 57.1 µM
Sequence (P11712 whole entry, looked up): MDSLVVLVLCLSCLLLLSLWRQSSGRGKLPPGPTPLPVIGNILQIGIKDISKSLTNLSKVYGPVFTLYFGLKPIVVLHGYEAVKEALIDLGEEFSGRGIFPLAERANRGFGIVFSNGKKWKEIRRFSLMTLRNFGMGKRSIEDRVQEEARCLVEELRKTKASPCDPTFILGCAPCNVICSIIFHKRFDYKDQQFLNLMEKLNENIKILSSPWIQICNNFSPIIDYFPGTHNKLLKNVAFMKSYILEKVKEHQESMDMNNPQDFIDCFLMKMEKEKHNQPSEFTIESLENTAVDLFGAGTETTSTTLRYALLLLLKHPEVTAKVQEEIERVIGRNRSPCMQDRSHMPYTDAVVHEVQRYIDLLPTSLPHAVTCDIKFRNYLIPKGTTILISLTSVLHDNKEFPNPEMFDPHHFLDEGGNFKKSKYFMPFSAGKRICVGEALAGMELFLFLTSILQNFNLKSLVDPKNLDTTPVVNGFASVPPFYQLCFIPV
On the % scale 0 is the no-effect control and ±100 the full control effect.

Compound	activity, negative = inhibition	AC50
Cc1cc(C(=O)N[C@@H](c2ccccc2)[C@]2(C)C[C@H]2[C@@H](C)C(=O)Nc2ccc3ccccc3c2)n(C)n1	–	3.98 µM (active)
O=c1cc(N2CCC(Cc3ccccc3)CC2)[nH]c(=O)n1C1CCCCC1	–	12.6 µM (active)
Cc1ccccc1-c1cc(C(=O)n2cccn2)c2cc(Cl)ccc2n1	–	5.01 µM (active)
O=C(Nc1ccc2c(c1)nc1n2CCN(C2CCCCC2)C1)NC1CCCCC1	–	14.1 µM (active)
FC(F)(F)c1nc2nc(Cl)c(Cl)nc2n1CCCN1CCOCC1	–	2.51 µM (active)
C[C@@H](N)[C@@H](C)Cc1ccccc1	-11% [at 11.4 µM]	–
CN(C)c1ccnc(-c2ccccc2C(F)(F)F)n1	10.1% [at 2.29 µM]	–
COCC(=O)N1CCC2(CCCN(C(=O)Nc3ccccc3)C2)CC1	–	inactive
Cc1ccsc1/C=N/Nc1nc(Cl)c(Cl)cc1Cl	–	inactive
CN1CCN(c2nc(-c3ccccc3C(F)(F)F)nc3ccccc23)CC1	1.94% [at 2.29 µM]	–
COc1ccccc1OC[C@H](O)COC(N)=O	–	inactive
CCCCCC(=O)N1CCCC(c2nc(-c3ccc(OC)cc3)no2)C1 (stereo not given)	–	3.55 µM (active)
CCn1c(CC(C)C)n[nH]c1=S	–	inactive
COc1cc(C)cc2c(-c3c(O)cc(O)c4c3C[C@H](C)N[C@@H]4C)cc(-c3cc(-c4c(O)cc(O)c5c4C[C@H](C)N[C@@H]5C)c4cc(C)cc(OC)c4c3O)c(O)c12	-22.5% [at 11.4 µM]	–
FC(F)(F)c1ccccc1-c1nc(NC2CCNCC2)c2ccccc2n1	14.5% [at 2.29 µM]	–
CN1C(=O)C[C@H](c2ccccc2)C1=O	–	inactive
O=C(Cc1cccs1)N1CCC(c2nc3c(nnn3Cc3ccccc3Cl)c(=O)[nH]2)CC1	–	0.224 µM (active)
CN1CCN(CCCNC(=O)c2ccc(CSCc3cccc(Cl)c3)o2)CC1	–	inactive
N[C@@H]1[C@@H]2[C@@H]3C[C@H]4N(CC[C@@]14C(=O)C(=O)O)CC3=CCO[C@@H]2CC(=O)O	5.63% [at 11.4 µM]	–
CCOC(=O)Cc1csc(NS(=O)(=O)c2ccccc2)n1	–	5.01 µM (active)
c1ccc2c(c1)ncn2-c1ccc(-c2ccnc(-c3ccncc3)n2)cc1	–	0.224 µM (active)
NC(N)=Nc1nc2ccc([N+](=O)[O-])cc2[nH]1	9.74% [at 11.4 µM]	–
O=C(Nc1ccc2ncccc2c1)Nc1ccc2ncccc2c1	4.23% [at 11.4 µM]	–

Compound	activity, negative = inhibition	AC50
CN(C)CCCN1CC(C(=O)O)CC1=O (stereo not given)	–	inactive
CCOC(=O)c1c(C)nc2c(c1-c1ccc(OC)cc1)C(=O)CC(C)(C)C2	–	15.8 µM (active)
CCCCCOc1ccc(OC(=O)c2ccncc2)cc1	–	2.82 µM (active)
CC(C)c1ccc(/C=C2\C=C(c3ccc4ccccc4c3)OC2=O)cc1	-10% [at 11.4 µM]	–
Cc1ccc(C2C(=O)N(C3CCCC3)CC(=O)N2CC2COc3ccccc3O2)cc1 (stereo not given)	–	11.2 µM (active)
CCn1c(-c2ccc3ncccc3c2)n[nH]c1=S	–	inactive
CCn1c(C)c(/C=N/Nc2nc3ccccc3s2)c2ccccc21	–	inactive
COC(=O)CCCC(=O)O	-1.69% [at 11.4 µM]	–
CCNc1ncc2nc(-c3cn(C)c4ccccc34)c(=O)n(CCC#N)c2n1	–	inactive
O=C(/C=C/c1ccc2c(c1)OCO2)NCCSCc1cccc(Cl)c1	–	5.01 µM (active)
O=S(=O)(c1cccc2cnccc12)N1CCNCC1	–	inactive
Cc1cc(=O)[nH]c2ccccc12	–	inactive
NC(Cc1ccccc1)=NCC(=O)O	-1.5% [at 11.4 µM]	–
COc1ccccc1N1CCN(CCCCNS(=O)(=O)c2cccc3c(N(C)C)cccc23)CC1	–	inactive
CO[C@@H]1COC(=O)CCC[C@@H](C)[C@H](OC)COC(=O)CCC[C@H]1C	-7% [at 11.4 µM]	–
Clc1ccccc1C(Nc1ncccn1)Nc1ncccn1	4.43% [at 11.4 µM]	–
O=C(Oc1oc(-c2ccco2)nc1C=Nc1ccc(Cl)cc1)c1ccco1	–	inactive
CN(C(=O)CN(CCO)CC(=O)N(C)C(C)(C)Cc1ccccc1)C(C)(C)Cc1ccccc1	-21.7% [at 25.6 µM]	–
Cc1noc(NS(=O)(=O)c2cccc3c(N(C)C)cccc23)c1C	–	0.631 µM (active)
CCc1c(C(C)O)oc2ccc3c(C)cc(=O)oc3c12 (stereo not given)	–	7.94 µM (active)
Cc1ccc(C(=O)ON=C2CCN(S(=O)(=O)c3ccccc3)CC2)cc1	–	inactive
Cc1ccccc1-n1nc2c(c1NC(=O)c1ccc(S(=O)(=O)N(C)C)cc1)CSC2	–	2.82 µM (active)
COc1cc(N=c2ssnc2Cl)cc(OC)c1OC	–	6.31 µM (active)

Compound	activity, negative = inhibition	AC50
O=C1CCCC=C1[C@@H](O)C1CCCCC1	14.2% [at 11.4 µM]	–
CN(C)c1ncc2nc(CCc3ccccc3)c(=O)n(CCC#N)c2n1	–	15.8 µM (active)
Cn1c(CN2CCCC2)nc2cc(NC(=O)C3CCCCC3)ccc21	–	inactive
CCn1c(/C=C2/C(=O)N(C)c3ccccc32)nc2ccccc2c1=O	–	10 µM (active)
CCOC(=O)c1nnn(-c2nonc2N)c1-c1ccc(C)cc1	–	11.2 µM (active)
Cc1cc(Cc2cc(C)cc(C(C)(C)C)c2O)c(O)c(Cc2cc(C)cc(C(C)(C)C)c2O)c1	–	3.16 µM (active)
COc1cccc(-c2nc(NC3CCNCC3)c3ccccc3n2)c1	11.6% [at 2.29 µM]	–
CCOC(=O)c1[nH]c2cc(OC)c(OC)cc2c1NC(=O)c1ccc2c(c1)OCO2	–	inactive
O=C(Nc1nccs1)C1Cc2ccccc2CN1S(=O)(=O)c1ccc(F)cc1 (stereo not given)	–	12.6 µM (active)
COC(=O)C/C=C\[C@H](C)[C@H](CO)NS(=O)(=O)c1ccc(C)cc1	0.902% [at 11.4 µM]	–
Cc1ccc(-c2cnc(NC(=O)CCC(=O)N3CCCCC3)n2C)cc1	–	inactive
CN(C)c1ccc(-c2cncnc2NCCN2CCOCC2)cc1	1.82% [at 2.29 µM]	–
CN(c1ccc(C(=O)NCC2CCCO2)cc1)S(=O)(=O)c1ccccc1 (stereo not given)	–	25.1 µM (active)
COc1cc(OC)c2nc(C)c3c(c2c1)N(c1ccc(O)cc1)CC3	–	inactive
O=C1NC(c2ccccc2)=NC1(NS(=O)(=O)c1ccccc1)C(F)(F)F (stereo not given)	–	inactive
CCN(CC)S(=O)(=O)c1ccc(OC)c(NC(=O)CSc2ccccc2)c1	–	2.51 µM (active)
CN(C)c1ccc(O)c2c1C[C@H]1C[C@H]3[C@@H](N(C)C)C(=O)C(C(N)=O)=C(O)[C@]3(O)C(=O)C1=C2O	–	inactive
Nc1ccc(S(=O)(=O)Nc2ncccn2)cc1	–	inactive
CCC(=O)NC(NCC1CCCO1)C(Cl)(Cl)Cl (stereo not given)	–	inactive
CSC(=N)N	–	inactive
O=C1C=C(NCCN2CCOCC2)CC(c2ccccc2)C1 (stereo not given)	–	inactive
O=C(CSc1nnc(COc2ccccc2)n1-c1ccccc1)c1ccccc1	–	10 µM (active)
CN1CCN(S(=O)(=O)c2cc([N+](=O)[O-])ccc2N2CCCCCC2)CC1	–	inactive

Compound	activity, negative = inhibition	AC50
CCCn1c(=O)c2[nH]c(-c3ccc(OCC(=O)NCCN)cc3)nc2n(CCC)c1=O	–	inactive
NC(N)=NC[C@@H]1CCCCCCN1	3.41% [at 11.4 µM]	–
CCC(=O)NC(=S)Nc1ccc(NC(=O)COc2ccc(Cl)cc2Cl)cc1	–	inactive
CN1CCN(c2ncc3nc(-c4cccs4)c(=O)n(-c4ccccc4)c3n2)CC1	–	inactive
CS(=O)(=O)N1CCC2(CCN(c3ccncc3)CC2)CC1	–	inactive
O=C(CN(C(=O)CSc1nc2ccccc2o1)c1cccc(F)c1)NC1CCCCC1	–	2.24 µM (active)
COc1cccc(/C=N/Nc2nc(N3CCCC3)nc(N3CCCC3)n2)c1O	–	12.6 µM (active)
C#CCCCO/N=C1/C[C@@H](O)[C@@H](O)[C@@H]2[C@H]3C(=O)N(c4ccc(F)cc4F)C(=O)[C@@H]3CC[C@@H]12	7.37% [at 11.4 µM]	–
C/C(CCN1CCCCc2nc(C)c(C)cc21)=N\O[C@@H](C)CN1CCCCc2nc(C)c(C)cc21	7.62% [at 11.4 µM]	–
FC(F)(F)c1ccccc1-c1cc(NCCN2CCOCC2)ncn1	26.8% [at 2.29 µM]	–
ClC(Cl)(Cl)C(N1CCN(c2ccccc2)CC1)N1CCN(c2ccccc2)CC1	18.4% [at 11.4 µM]	–
O=S1(=O)CCN(c2ccccc2CC(c2c[nH]c3ccccc23)c2c[nH]c3ccccc23)CC1	–	3.16 µM (active)
O=C(Nc1ccc2ccccc2c1)c1onc2c1CCCC2	–	inactive
COCCn1c(=O)c(-c2cccc(Cl)c2)nc2cncnc21	–	inactive
Cn1cc(-c2nc3cncnc3n(Cc3ccccc3Cl)c2=O)c2ccccc21	–	inactive
COCC(=O)N1CCC2(CCCN(Cc3ccccc3OC)C2)CC1	–	inactive
S=c1c2[nH]cnc2ncn1CCSc1ncnc2nc[nH]c12	-0.398% [at 11.4 µM]	–
CC(C)(C(=O)c1cccnc1)c1cccnc1	–	inactive
NC(=O)NC(=O)Nc1ccccc1Cl	–	inactive
COc1cccc(C=NC=Nc2cccc(OC)c2)c1	–	inactive
CN(C)CCCNC(=O)c1cc2c3ccccc3n(C)c2s1	–	inactive
